Measured values: PubChem BioAssay AID1851 (National Center for Advancing Translational Sciences (NCATS), 2009)
Out of some 16,000 compounds screened, about 5,100 (32%) were called active. Inconclusive results (about 25%) are left out. The list shows a part of the results. Unmarked numbers belong to inactive results. Calls follow the shape of the dose curve; as a rule, active = well fitted curve in the direction sought with a large enough effect; inconclusive = small, poorly fitted or top-dose-only effect, or effect the other way; inactive = no such curve, though single readings can be large or run the other way.

target: Cytochrome P450 3A4 (Homo sapiens) (UniProt P08684); test: Cytochrome panel assay with activity outcomes; settings: recombinant CYP, pro-luciferin dealkylation, luminescence, p450-cyp3a4; series mostly up to 57.1 µM
% is scaled to controls: 0 for no effect and ±100 for the full control effect.

Sequence of Cytochrome P450 3A4 (Homo sapiens) (P08684 whole entry, looked up): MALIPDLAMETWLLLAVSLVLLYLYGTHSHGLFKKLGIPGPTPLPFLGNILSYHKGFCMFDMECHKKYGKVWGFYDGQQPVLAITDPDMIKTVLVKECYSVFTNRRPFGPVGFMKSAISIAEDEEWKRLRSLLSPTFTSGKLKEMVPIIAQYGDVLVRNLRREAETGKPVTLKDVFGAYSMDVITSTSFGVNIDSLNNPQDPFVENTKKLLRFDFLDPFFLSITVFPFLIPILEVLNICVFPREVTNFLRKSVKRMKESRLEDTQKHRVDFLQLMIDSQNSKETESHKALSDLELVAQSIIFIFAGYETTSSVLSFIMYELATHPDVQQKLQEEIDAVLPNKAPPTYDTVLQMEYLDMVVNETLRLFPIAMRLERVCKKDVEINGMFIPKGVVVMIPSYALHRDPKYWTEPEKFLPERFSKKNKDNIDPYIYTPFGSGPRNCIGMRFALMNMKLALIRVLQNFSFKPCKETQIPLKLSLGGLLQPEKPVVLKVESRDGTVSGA

For `C[C@@H]1CN2[C@H](c3ccc(Br)cc3)[C@H](C)CC[C@H]2C(=O)O1`, which activity, negative = inhibition is on record?
The activity, negative = inhibition was -28.2% [at 11.4 µM].

How did the AC50 turn out when `CCC/C=C(\CCC)C(NP(=O)(c1ccccc1)c1ccccc1)c1ccc(-c2ccccc2)cc1` (configuration not stated) was run?
The AC50 was 3.98 µM (active).

For `CC1CCCC(NC(=O)CCn2c(=O)oc3ccccc32)C1C` (configuration not stated), which AC50 is on record?
The AC50 was 14.1 µM (active).

Which AC50 does the source give for `Cc1cc(NCCO)c2ccccc2n1` here?
Its AC50 is “inactive”.

With `O=S(=O)(c1ccc(Cl)s1)N1CCc2ccccc2C1` as the molecule, how does the AC50 read?
The AC50 was “inactive”.

Which AC50 does the source give for `COc1cc(C(=O)NCC(c2cccnc2)N2CCN(C)CC2)cc(OC)c1OC` (configuration not stated) here?
The AC50 was “inactive”.

Which AC50 does the source give for `COc1ccc2[nH]cc(CCNc3ncncc3-c3ccccc3CN(C)C)c2c1` here?
Its AC50 is 0.631 µM (active).

How did the AC50 turn out when `c1csc(CNc2nc(-c3ccc4c(c3)OCO4)nc3ccccc23)c1` was run?
Its AC50 is 1 µM (active).

How did the AC50 turn out when `O=[N+]([O-])c1c(NCCO)cc(Sc2nc3ccccc3s2)c2nonc12` was run?
The AC50 was 25.1 µM (active).

How did the AC50 turn out when `O=C(NCC1CCCO1)C(c1cccnc1)N(C(=O)Cc1cccs1)c1ccccc1` (configuration not stated) was run?
The AC50 was 3.98 µM (active).

How did the AC50 turn out when `COc1ccc(O[C@H]2C=C[C@@H](c3ccccc3)O[C@H]2COC(=O)CC/C(C)=N\O[C@@H](C)CN2CCCCc3nc(C)c(C)cc32)cc1` was run?
Its AC50 is 3.98 µM (active).

`O=C(O)CCCCCNC(=O)c1ccccc1Br` was tested. Which AC50 did it give?
Its AC50 is “inactive”.

For `COc1ccc(-n2c(=O)c(-c3cccc(Cl)c3)nc3cncnc32)cc1`, which AC50 is on record?
The AC50 was 12.6 µM (active).

`Clc1ccccc1-c1ccc2ncnc(NCCN3CCOCC3)c2c1` was tested. Which AC50 did it give?
The AC50 was 5.01 µM (active).

How did the AC50 turn out when `CCOC(=O)N1CCN(c2nc(-c3ccco3)cc(C(F)(F)F)n2)CC1` was run?
The AC50 was “inactive”.

With `Cc1cccc(/C(N)=N/OC(=O)CCCN2C(=O)c3ccccc3C2=O)c1` as the molecule, how does the AC50 read?
The AC50 was 4.47 µM (active).

`CC(C)NC[C@@H](O)COc1ccc(CCOCC2CC2)cc1` was tested. Which AC50 did it give?
The AC50 was “inactive”.

For `O=C1CC(c2ccc3c(c2)OCO3)CN1` (configuration not stated), which activity, negative = inhibition is on record?
Its activity, negative = inhibition is -2.08% [at 2.29 µM].

How did the AC50 turn out when `CCCCOc1ccc(-c2nnn(CC(=O)c3c[nH]c4ccccc34)n2)cc1` was run?
Its AC50 is “inactive”.

How did the AC50 turn out when `Cc1nn(Cc2c(F)c(F)c(F)c(F)c2F)c(C)c1NC(=O)c1cccc(COc2ccccc2Cl)c1` was run?
Its AC50 is 3.98 µM (active).

For `CCOc1ccc(C(=O)CN2CCN(S(=O)(=O)c3ccc(F)cc3)CC2)cc1`, which AC50 is on record?
Its AC50 is 6.31 µM (active).

For `COCCn1c(=O)c(-c2cccc(C#N)c2)nc2cnc(Oc3ccc(OC)cc3)nc21`, which AC50 is on record?
The AC50 was 2.51 µM (active).

Which activity, negative = inhibition does the source give for `O=C(Nc1cnn(Cc2ccc(Cl)cc2)c1)c1ccc([N+](=O)[O-])cc1` here?
The activity, negative = inhibition was -0.424% [at 2.29 µM].

With `Cc1nc2c(OCc3ccccc3)cccn2c1CC#N` as the molecule, how does the AC50 read?
Its AC50 is 15.8 µM (active).

Which AC50 does the source give for `N#Cc1cccc(-c2cc(-n3ccnc3)ncn2)c1` here?
Its AC50 is 0.398 µM (active).

Which AC50 does the source give for `C=CCNC(=S)N1CCN(c2ncc3c(=O)c(C(=O)O)cn(CC)c3n2)CC1` here?
Its AC50 is “inactive”.

For `Nc1ccc(N=Nc2ccc(-c3ccc(O)cc3)cc2)c2ccc(S(=O)(=O)O)cc12`, which activity, negative = inhibition is on record?
Its activity, negative = inhibition is -11.1% [at 11.4 µM].

How did the AC50 turn out when `CCC1NC(=S)N(C2CCCCC2)C1=O` (configuration not stated) was run?
The AC50 was “inactive”.

`COc1ccc(-n2nnnc2-c2cn(C)nc2C(F)(F)F)cc1` was tested. Which AC50 did it give?
The AC50 was “inactive”.

With `COc1cccc(C(=O)NNC2=CC(=O)CC(C)(C)C2)c1` as the molecule, how does the activity, negative = inhibition read?
The activity, negative = inhibition was 3.39% [at 2.29 µM].

Which AC50 does the source give for `COc1ccc(-n2c(=O)c(-c3cn(C)c4ccccc34)nc3cnc(OC)nc32)cc1` here?
The AC50 was 1.58 µM (active).

`O=C(NC(N1CCCC1)C(Cl)(Cl)Cl)c1ccccc1` (configuration not stated) was tested. Which AC50 did it give?
Its AC50 is “inactive”.

`CCCCCCCCCCCCCCCC(=O)NC[C@@H](COP(=O)([O-])OCC[N+](C)(C)C)OCC` was tested. Which AC50 did it give?
Its AC50 is 25.1 µM (active).

Which AC50 does the source give for `Cc1ccc(NC(=O)c2cc(NC(=O)CCC(=O)O)ccc2N2CCCCC2)cc1` here?
Its AC50 is “inactive”.

Which AC50 does the source give for `O=C(NC1CCCC1)C(c1ccsc1)N(Cc1ccccc1)C(=O)Cc1cccs1` (configuration not stated) here?
Its AC50 is 2 µM (active).

Which AC50 does the source give for `COc1cc(/C=C(/NC(=O)c2ccccc2)C(=O)Nc2ccccc2)c([N+](=O)[O-])cc1OC` here?
Its AC50 is 0.794 µM (active).

Which activity, negative = inhibition does the source give for `O=C1C[C@H]2C(=O)[C@@H]1[C@@H](C(=O)O)[C@H]2C(=O)O` here?
Its activity, negative = inhibition is -3.12% [at 11.4 µM].

For `N[C@H](C(=O)O)C1[C@H](C(=O)O)[C@H]1C(=O)O` (some centres not stated), which AC50 is on record?
The AC50 was “inactive”.

`O[C@H](C[C@@H]1CCCCN1)c1ccc2c(c1)oc1ccccc12` was tested. Which activity, negative = inhibition did it give?
The activity, negative = inhibition was -5% [at 11.4 µM].

Which AC50 does the source give for `CCn1c(=O)cc(OCC(=O)Nc2cccnc2)c2ccccc21` here?
The AC50 was 7.08 µM (active).

With `Cc1cc(NC(=O)c2nn(C)c(C)c2[N+](=O)[O-])no1` as the molecule, how does the AC50 read?
The AC50 was “inactive”.

With `O=C(Nc1ccccc1Cl)c1ccccc1Cl` as the molecule, how does the AC50 read?
Its AC50 is “inactive”.

For `Cc1noc(C)c1-c1nccc(NCc2ccccc2)n1`, which AC50 is on record?
The AC50 was 5.01 µM (active).

How did the AC50 turn out when `O=C(CN1CCN(CC(=O)Nc2ccccc2Cl)CC1)Nc1ccc2c(c1)OCCO2` was run?
The AC50 was 14.1 µM (active).

Which AC50 does the source give for `COc1ncc2nc(-c3cn(C)c4ccccc34)c(=O)n(CCC#N)c2n1` here?
The AC50 was 6.31 µM (active).

For `CCOC(=O)C(C)CC(C)C(=O)N1CCOCCN(C(=O)C(C)CC(C)C(=O)OCC)CCOCC1` (configuration not stated), which AC50 is on record?
Its AC50 is 11.2 µM (active).

How did the AC50 turn out when `O=C(c1ccccc1Nc1ccc(SC(F)F)cc1)N1CCCCC1` was run?
Its AC50 is 14.1 µM (active).

`Cc1ccccc1CNc1ncnc2c1ncn2[C@@H]1O[C@@H](CO)[C@H](O)[C@@H]1O` was tested. Which AC50 did it give?
Its AC50 is “inactive”.

`CC(C)OC(=O)c1cc2ccccc2oc1=O` was tested. Which AC50 did it give?
The AC50 was “inactive”.

`CCCCCCCCCCCCCCCCCCOC[C@@H](COP(=O)([O-])OCC[N+](C)(C)C)OC` was tested. Which AC50 did it give?
Its AC50 is “inactive”.

With `CCNc1ncc2nc(-c3ccc(Cl)cc3)c(=O)n(C3CC3)c2n1` as the molecule, how does the AC50 read?
The AC50 was “inactive”.

For `O=C(CNC(=O)c1ccco1)OCc1c(F)cccc1Cl`, which activity, negative = inhibition is on record?
Its activity, negative = inhibition is -10.2% [at 2.29 µM].

With `O=C(O)[C@H](/C=C\c1ccccc1)c1ccccc1` as the molecule, how does the activity, negative = inhibition read?
Its activity, negative = inhibition is -11.9% [at 11.4 µM].

With `COc1ccc(C2/C(=C(/O)c3ccccc3)C(=O)C(=O)N2c2ccccn2)c(OC)c1` (configuration not stated) as the molecule, how does the activity, negative = inhibition read?
The activity, negative = inhibition was 1.16% [at 2.29 µM].

Which AC50 does the source give for `C1CCC(N=C(NC23CC4CC(CC(C4)C2)C3)N2CCOCC2)CC1` here?
The AC50 was “inactive”.

How did the AC50 turn out when `Cc1nnsc1SC(C)C(=O)O` (configuration not stated) was run?
Its AC50 is “inactive”.

`O=C(O)[C@H]1[C@H](C(=O)O)[C@H](C(=O)O)C[C@@H]1C(=O)O` was tested. Which activity, negative = inhibition did it give?
The activity, negative = inhibition was -3.42% [at 11.4 µM].

Which AC50 does the source give for `Cc1c(NC(=O)CN2C(=O)C3C4C=CC(C4)C3C2=O)c(=O)n(-c2ccccc2)n1C` (configuration not stated) here?
Its AC50 is 22.4 µM (active).

For `O=[N+]([O-])c1ccccc1/C=N/n1c(COc2ccccc2)n[nH]c1=S`, which AC50 is on record?
The AC50 was 5.01 µM (active).

`CC(=O)NNC(=O)C(O)(c1ccccc1)c1ccccc1` was tested. Which AC50 did it give?
Its AC50 is “inactive”.

Which activity, negative = inhibition does the source give for `COC(=O)c1ccccc1OCC(=O)N1CCN(c2ccc(OC)cc2)CC1` here?
The activity, negative = inhibition was -29.6% [at 11.4 µM].

`S=C1SCN(Cc2ccccn2)CN1Cc1ccco1` was tested. Which AC50 did it give?
Its AC50 is 20 µM (active).

For `CCOc1ccc(NC(=O)CSc2nc(C)c3c(c2C#N)CCCC3)cc1`, which AC50 is on record?
The AC50 was 12.6 µM (active).

For `CCn1ncc(C(=O)Nc2cc(C)on2)c1C`, which activity, negative = inhibition is on record?
Its activity, negative = inhibition is 6.4% [at 2.29 µM].

Which activity, negative = inhibition does the source give for `O=C(O)CSc1ccn(Cc2ccccc2)c1` here?
The activity, negative = inhibition was -1.15% [at 11.4 µM].

How did the AC50 turn out when `COc1ccc(CNc2ncnc3ccc(-c4ccccc4C#N)cc23)c(OC)c1` was run?
Its AC50 is 1 µM (active).

For `COc1cnc(-c2ccccc2)nc1Oc1cccc(C)c1`, which AC50 is on record?
Its AC50 is “inactive”.
